From PubChem
Most compounds without a hit are left out; they make up all but 2.4% or so of the library.
GLS inh: glutaminase GLS (human) inhibition | GLS enzymatic activity, qHTS titration | Potency, µM (series often up to 45.5 µM), hits mostly inhibitors | O94925 | 0.21% of 410,000 active
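Enzyme dispensed in phosphate buffer (45 mM, pH 8.2, 0.02% Tween-20), compounds pinned in, then 1 mM L-glutamine solution and the glutamate oxidase–HRP–Amplex Red mix added; fluorescence read immediately and again after 30 min at room temperature.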
Pol kappa inh: inhibitors of human DNA polymerase kappa; Q9UBT6; 0.53% of 400,000 active; purified Pol kappa, fluorescent DNA synthesis assay, 10 min; Potency, µM (top dose mostly 107 µM), hits mostly inhibitors
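Readout: fluorescence, taken kinetically at 0 and 10 min. Conditions: 10 nM Pol kappa, 15 min RT compound preincubation, 50 nM substrate final. Controls: enzyme-free buffer wells.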
Pol eta inh: blocks human DNA polymerase eta activity. Potency, µM (highest dose often 114 µM), usual class: inhibitors. recombinant Pol eta, fluorescent DNA replication assay. Q9Y253. 1.2% of 390,000 active
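Pol eta at 10 nM preincubated with compounds 15 min at room temperature; reaction started with fluorescent substrate (50 nM final) and read kinetically at 0 and 10 min.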
GCN5L2 inh: GCN5L2 (KAT2A) acetyltransferase inhibition. Q92830. GCN5L2 HAT assay, ThioGlo1 CoA-SH fluorescence. Potency, µM (doses to about 58.9 µM), most hits filed as inhibitors. 0.21% of 390,000 active
Target sequence (Q92830 whole entry, looked up): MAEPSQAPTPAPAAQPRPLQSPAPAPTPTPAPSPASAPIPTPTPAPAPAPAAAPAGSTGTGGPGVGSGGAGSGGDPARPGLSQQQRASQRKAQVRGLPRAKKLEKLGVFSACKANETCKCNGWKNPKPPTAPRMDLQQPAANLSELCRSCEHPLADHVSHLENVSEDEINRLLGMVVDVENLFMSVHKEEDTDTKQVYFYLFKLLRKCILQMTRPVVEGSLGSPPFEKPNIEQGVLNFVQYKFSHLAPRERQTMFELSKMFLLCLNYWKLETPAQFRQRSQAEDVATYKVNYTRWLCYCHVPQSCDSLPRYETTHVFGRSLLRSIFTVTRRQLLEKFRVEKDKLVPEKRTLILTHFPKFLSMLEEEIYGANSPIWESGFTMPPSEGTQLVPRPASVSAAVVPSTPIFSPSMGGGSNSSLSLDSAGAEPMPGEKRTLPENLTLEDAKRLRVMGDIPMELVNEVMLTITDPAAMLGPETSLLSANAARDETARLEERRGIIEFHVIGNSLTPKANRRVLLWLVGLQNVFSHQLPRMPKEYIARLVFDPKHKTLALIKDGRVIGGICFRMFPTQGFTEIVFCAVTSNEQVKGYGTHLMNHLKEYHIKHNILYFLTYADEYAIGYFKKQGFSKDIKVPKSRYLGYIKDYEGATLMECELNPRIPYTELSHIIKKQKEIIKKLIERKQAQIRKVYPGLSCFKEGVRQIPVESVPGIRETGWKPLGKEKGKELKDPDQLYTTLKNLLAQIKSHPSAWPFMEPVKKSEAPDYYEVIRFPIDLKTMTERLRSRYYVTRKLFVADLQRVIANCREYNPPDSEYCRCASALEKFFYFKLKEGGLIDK
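Preincubate 20nM GCN5L2 with compound 15 min, RT → add 50uM ThioGlo1 + 75uM H3(1-25) + 70uM acetyl-CoA → read fluorescence 0 and 20 min. Primary qHTS; fluorescent artifacts likely.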
POLI inh: blocks human DNA polymerase iota activity | 1% of 390,000 active | AID 588590 | Potency, µM (top dose mostly 115 µM), most hits filed as inhibitors | Pol iota fluorescent replication assay, 10 min
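Fluorescent replication assay read twice, at 0 min and 10 min after adding 50 nM (final) substrate. Enzyme (10 nM) and compounds were first incubated 15 min at room temperature; enzyme-free buffer wells were negative controls.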
POLB inh: blocks human DNA polymerase beta activity | Potency, µM (highest dose often 114 µM), usual class: inhibitors | AID 485314 | 1.3% of 340,000 active | P06746 | Pol beta primer extension/strand displacement, fluorescence kinetic
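10 nM enzyme + cpd, 15 min RT; start with substrate 50 nM final; read 0 min and after 10 min RT. Corrected, normalized data; 4-parameter Hill curve fit.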
A number is an active result; i = inactive; ? = inconclusive; nt = no result shown; ! = repeats disagree; [ ] = another dose, or the depositor's remark. Calls follow the shape of the dose curve; as a rule, active = well fitted inhibition curve with a large enough effect; inconclusive = small, poorly fitted or top-dose-only effect, or another doubt; inactive = no such curve, though single readings can be large or run the other way.

SMILES | GLS inh | Pol kappa inh | Pol eta inh | GCN5L2 inh | POLI inh | POLB inh
O=C(COC(=O)Cc1c(Cl)cccc1Cl)NCc1ccco1 | i | ? | 35µM | i | 45µM | nt
CCCNC(=S)N1CCN(C(c2ccccc2)c2ccccc2)CC1 | i | i | ? | i | i | 56.2µM
CC(C)NS(=O)(=O)c1cc(C(F)(F)F)ccc1/C=C/C(=O)O | nt | i | nt | nt | i | nt
Cc1ncc(CO)c2c1Oc1nc(-c3ccccc3)nc(SCC(=O)N(C)c3ccccc3)c1C2 | nt | nt | nt | i | nt | 56.2µM
C=CCN(CC=C)c1ccc(/C=C/c2ccnc3ccccc23)cc1 | nt | i | nt | nt | i | nt
C/C(CC(=O)Nc1cccc(Cl)c1Cl)=N\NC(=O)c1ccccc1C | i | i | i | i | i | 50.1µM
CCOc1ccc(/C=C/C(=O)c2ccc(-c3ccccc3)cc2)cc1 | i | i | i | i | i | i
Cc1cc(C)cc(NS(=O)(=O)c2ccc3[nH]cc(C(=O)N4CCCC4)c(=O)c3c2)c1 | i | i | i | i | i | i
COc1ccc(NC(=O)c2c(NCc3ccc(C)o3)sc3c2CCCCC3)c(OC)c1 | i | i | i | i | ? | i
Cc1c(C(=O)O)c(O)cc2c1C(=O)c1c(O)c([C@H]3O[C@H](CO)[C@@H](O)[C@H](O)[C@H]3O)c(O)c(O)c1C2=O | ? | 3.2µM | nt | ? | 79µM | nt
COc1ccc(-c2nc(CS(=O)CC(=O)NCc3ccco3)c(C)o2)cc1 (stereo unspecified) | i | i | i | i | i | i
CSc1ccc(/C=C2\C=Cc3cc([N+](=O)[O-])ccc32)cc1 | nt | i | nt | nt | i | nt
Cc1ccc(C)c(N2CCN(c3ccc(N4C(=O)COCC4=O)cc3[N+](=O)[O-])CC2)c1 | i | i | i | i | i | i
CCOc1ccccc1CNc1ccc(O)cc1 | i | i | 50µM | i | 7.1µM | i
O=C(Cc1ccccc1)NC1CC(=O)N(c2ccccc2)C1 (stereo unspecified) | i | i | i | i | i | i
O=C(Oc1ccc([N+](=O)[O-])cc1)C1CC(=O)N(c2ccc3c(c2)OCCO3)C1 (stereo unspecified) | i | i | ? | i | 79µM | nt
Cc1[nH][nH]c(=O)c1C(c1c(C)[nH][nH]c1=O)c1cn(Cc2ccccc2Cl)c2ccccc12 | i | i | ? | i | 5.6µM | i
CCc1ccc(OCC(=O)NNC(=O)c2cc3ccccc3o2)cc1 | i | i | i | i | i | 25µM
CC(C)C(C)N(Cc1cccc(C(=O)O)c1)C(=O)c1ccc2ccccc2n1 (stereo unspecified) | i | i | i | nt | 22µM | nt
CCOc1ccc(NC(=O)COc2ccc(-n3cnnn3)cc2)cc1 | i | i | i | i | i | nt
Cc1ccc(C)c(NC(=O)Cn2c(SCC(=O)NCc3ccccc3)nc3ccccc32)c1 | i | i | i | i | ? | ?
C=C1CCC(C)C(C)(CCC2=CCOC2=O)C/C=C\C=C/1C(=O)O (stereo unspecified) | i | ? | 28µM | i | ? | i
O=C(Nc1ccccc1F)c1coc(=O)c(Br)c1 | i | 32µM | 79µM | i | 28µM | 13µM
O=C(NOC(=O)c1ccccc1)c1ccccc1 | i | i | i | 35.5µM | i | i
O=C(NCc1ccc(Cl)cc1)c1cnc2sc(N3CCCCCC3)nn2c1=O | i | i | i | i | i | i
SMILES | GLS inh | Pol kappa inh | Pol eta inh | GCN5L2 inh | POLI inh | POLB inh
CCc1cc(=O)oc2c(CN3CCCC3)c(O)c(Cl)cc12 | i | i | i | i | i | i
Cc1ccc(C(=O)Oc2cc(-c3ccc4c(c3)OCO4)cc(=O)c3c(C)oc(C)c23)cc1 | i | i | 79µM | i | ? | i
CN(C)CCOc1ccccc1Cc1ccccc1 (tested in a mixture with another compound) | i | nt | nt | nt | nt | nt
Cc1ccnc(NS(=O)(=O)c2ccccc2)c1 | i | i | i | i | i | i
O=C(COC(=O)CC1CCCC1)Nc1cc2c(cc1Cl)C(=O)c1ccccc1C2=O | i | i | ? | i | i | 39.8µM
Cc1cc(C)cc(C(=O)Nc2ccc(-c3nc4ncccc4o3)cc2)c1 | i | i | ? | i | i | 14µM
O=C(C[n+]1cc(Br)cc(Br)c1)c1ccc2c(c1)CCCC2 | nt | i | nt | nt | i | nt
CC(C)(C)c1ccc(C(=O)C[n+]2ccc(Cl)c3ccc(Cl)cc32)cc1 | nt | i | nt | nt | i | nt
CC(C)OC(=O)c1cn(-c2ccccc2)nc1-c1ccco1 | i | ? | ? | i | ? | 40µM
Cc1[nH]n(C(N)=S)c(=O)c1C(c1ccccc1)C(C#N)C#N (stereo unspecified) | i | i | i | i | ? | i
CCOC(=O)COc1ccc(/C=C(\C#N)c2nc3ccc(C)cc3[nH]2)cc1OC | i | ? | 79.4µM | i | ? | 11.2µM
CCc1ccccc1NC(=O)Cn1ccn(-c2ccc(OC)cc2)c(=O)c1=O | i | i | i | i | i | i
COc1ccc(CNc2ncnc3ccc(-c4cccc(C#N)c4)cc23)c(OC)c1 | nt | i | nt | i | nt | nt
Cc1cc2ccccn2c1C(=O)c1nc(NCc2ccccc2)ncc1Cl | i | i | i | i | 79.4µM! | i
Cc1[nH]c(=O)[nH]c(=S)c1C(=O)Nc1ccc(Cl)c(Cl)c1 | 1.8µM | i | i | nt | i | nt
CC1=C(C(=O)NCc2ccc(Cl)cc2)C2(CCCCCC2)OC1=O | i | i | i | i | i | i
O=c1c(O[C@@H]2O[C@H](CO)C(O)C2O)c(-c2ccc(O)c(O)c2)oc2cc(O)cc(O)c12 (stereo partly specified) | i | 25µM | ? | i | 35µM | nt
O=C(NC1(C(F)(F)F)N=C(c2ccccc2)N(Cc2ccccc2)C1=O)c1ccc(F)cc1 (stereo unspecified) | i | i | i | i | i | i
COc1ccc(C2c3cc(OC)c(OC)cc3CC(=O)N2c2ccc(C)cc2)cc1 (stereo unspecified) | i | i | i | i | i | i
Cc1nn(-c2ccccn2)c2c1-c1nc(N)sc1CC2 | nt | i | nt | nt | 3.2µM | nt
CCC[C@H]1COCCS(=O)(=O)N1Cc1ccc(F)cc1 | nt | i | nt | nt | i | nt
Cc1cc(-c2nc3ncccc3o2)ccc1NC(=O)c1ccc([N+](=O)[O-])o1 | i | i | 50µM | nt | 3.5µM | nt
CC(C)(C)[C@H]1CCC(=O)N(CCSc2ccc(Br)cc2)CC1 | nt | i | nt | nt | ? | nt
CCC1=NN2C(=N)/C(=C\c3ccc(OCCOc4ccc(NC(C)=O)cc4)cc3)C(=O)N=C2S1 | i | i | ? | i | i | i
COc1ccc(S(=O)(=O)N(CCO)c2ccccc2CN(C)C/C=C/c2ccc(Cl)cc2)cc1 | nt | i[19.4 µM] | nt | i | nt | nt
CCC(=O)N1CCc2cc(S(=O)(=O)CCC(=O)N3CCN(c4ccccc4)CC3)ccc21 | i | i | i | i | i | i
O=C(Nc1ccc(N2CCN(c3ccc(O)cc3)CC2)cc1)Oc1ccccc1 | i | i | i | i | i | i
CN1/C(=C/c2cccc[n+]2C)Sc2ccccc21 | i | i | i | i | ? | 32µM
N#CC1=C2SCN(c3ccccc3)CN2C(=O)CC1c1c(Cl)cccc1Cl (stereo unspecified) | i | i | i | 11µM | 89µM! | i
